Experiments:
Assay in all cases: DAPPL (digital affinity profiling via proximity ligation, sequencing); 10 mM Tris-HCl pH 7.5, 50 mM NaCl, 1 mM DTT, 4% glycerol, room temperature, 30 min; GST-TFs on glutathione beads, 16-mer random dsDNA library, 0.1% formaldehyde crosslink after washing; high values mean tight binding
FLI1 = biological target: T1, FLI1 (Homo sapiens, UniProt Q01543 1-452); conditions: protein: recombinant; tags: N-terminal GST; dsDNA, one strand shown
T1 sequence: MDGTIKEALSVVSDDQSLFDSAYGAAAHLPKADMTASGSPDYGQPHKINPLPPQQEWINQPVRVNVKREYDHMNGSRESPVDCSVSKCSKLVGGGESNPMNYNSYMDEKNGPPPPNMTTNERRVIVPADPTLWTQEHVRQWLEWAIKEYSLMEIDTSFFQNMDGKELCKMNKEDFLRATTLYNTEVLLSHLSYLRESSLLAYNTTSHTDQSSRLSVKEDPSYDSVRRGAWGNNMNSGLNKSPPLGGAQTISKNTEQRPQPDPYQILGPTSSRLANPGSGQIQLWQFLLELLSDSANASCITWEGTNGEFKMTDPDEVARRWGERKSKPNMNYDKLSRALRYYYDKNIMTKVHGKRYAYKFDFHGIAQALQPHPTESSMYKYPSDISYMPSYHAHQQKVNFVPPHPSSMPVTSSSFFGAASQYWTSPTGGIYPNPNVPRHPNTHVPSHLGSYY
In short: (§1)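 Sequencing on an Illumina NextSeq500 followed washing, crosslinking with 0.1% formaldehyde, proximity ligation (BsaI/T4 ligase, 1 h, 37 °C) and PCR amplification of pools that had been incubated for 30 min at room temperature with 200 nmole of a random double-stranded 16-mer DNA library in Tris/NaCl/DTT/glycerol buffer. Each pool held DNA-barcoded human transcription factors, expressed in yeast as GST fusions and captured on glutathione beads, plus a tag-only sample. Binding signal is a hexamer's read frequency for a factor divided by its frequency in the tag-only sample.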

ELK1 = biological target: T2, ELK1 (Homo sapiens, UniProt P19419 1-428); conditions: protein: recombinant; tags: N-terminal GST; dsDNA, one strand shown
T2 sequence: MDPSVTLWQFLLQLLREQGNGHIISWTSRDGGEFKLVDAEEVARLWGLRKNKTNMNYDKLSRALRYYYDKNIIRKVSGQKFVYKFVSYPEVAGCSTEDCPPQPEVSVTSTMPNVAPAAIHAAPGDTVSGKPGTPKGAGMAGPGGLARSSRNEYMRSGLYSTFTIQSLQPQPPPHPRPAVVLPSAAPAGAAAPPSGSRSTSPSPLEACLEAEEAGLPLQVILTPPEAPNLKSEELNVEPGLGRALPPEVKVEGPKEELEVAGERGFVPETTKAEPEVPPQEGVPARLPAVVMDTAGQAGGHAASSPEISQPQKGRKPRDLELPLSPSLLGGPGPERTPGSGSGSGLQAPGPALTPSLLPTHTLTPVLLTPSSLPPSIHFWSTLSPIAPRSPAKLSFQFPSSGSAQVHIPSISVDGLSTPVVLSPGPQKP
In short: as §1

ERG = biological target: T3, ERG (Homo sapiens, UniProt P11308 1-479); conditions: protein: recombinant; tags: N-terminal GST; dsDNA, one strand shown
T3 sequence: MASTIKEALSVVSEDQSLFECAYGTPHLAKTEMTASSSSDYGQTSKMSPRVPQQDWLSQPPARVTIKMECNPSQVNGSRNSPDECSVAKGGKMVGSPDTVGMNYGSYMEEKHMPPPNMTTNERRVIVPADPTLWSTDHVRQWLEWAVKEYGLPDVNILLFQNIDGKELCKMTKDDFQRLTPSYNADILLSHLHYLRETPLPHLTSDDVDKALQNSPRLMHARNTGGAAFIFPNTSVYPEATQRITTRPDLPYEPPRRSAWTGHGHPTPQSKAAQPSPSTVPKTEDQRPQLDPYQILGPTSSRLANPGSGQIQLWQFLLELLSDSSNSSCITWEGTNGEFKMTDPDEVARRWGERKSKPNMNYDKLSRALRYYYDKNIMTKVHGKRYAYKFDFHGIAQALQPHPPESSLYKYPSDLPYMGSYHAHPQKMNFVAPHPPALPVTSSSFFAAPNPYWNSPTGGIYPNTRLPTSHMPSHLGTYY
In short: as §1

ELF1 = ELF1 (Homo sapiens, UniProt P32519 1-619); conditions: protein: recombinant; tags: N-terminal GST; dsDNA, one strand shown
Sequence of ELF1 (P32519 whole entry): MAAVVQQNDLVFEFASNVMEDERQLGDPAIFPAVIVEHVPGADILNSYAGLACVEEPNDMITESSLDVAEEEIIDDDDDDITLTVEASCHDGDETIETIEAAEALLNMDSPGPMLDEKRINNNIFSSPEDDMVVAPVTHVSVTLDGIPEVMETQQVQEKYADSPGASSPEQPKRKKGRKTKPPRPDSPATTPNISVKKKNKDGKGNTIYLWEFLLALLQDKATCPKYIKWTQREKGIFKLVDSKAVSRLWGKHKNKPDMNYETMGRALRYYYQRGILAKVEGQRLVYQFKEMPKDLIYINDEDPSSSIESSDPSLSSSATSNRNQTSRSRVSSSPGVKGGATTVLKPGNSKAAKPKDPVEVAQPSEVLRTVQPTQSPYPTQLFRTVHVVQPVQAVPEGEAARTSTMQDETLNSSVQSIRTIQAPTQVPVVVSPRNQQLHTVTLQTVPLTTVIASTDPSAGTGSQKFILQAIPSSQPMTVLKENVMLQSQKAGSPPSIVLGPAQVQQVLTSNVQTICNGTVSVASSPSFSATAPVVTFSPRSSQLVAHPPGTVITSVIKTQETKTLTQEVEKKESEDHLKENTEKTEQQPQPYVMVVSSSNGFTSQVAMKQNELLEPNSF
In short: as §1

EHF = biological target: T4, EHF (Homo sapiens, UniProt Q9NZC4 1-300); conditions: protein: recombinant; tags: N-terminal GST; dsDNA, one strand shown
T4 sequence: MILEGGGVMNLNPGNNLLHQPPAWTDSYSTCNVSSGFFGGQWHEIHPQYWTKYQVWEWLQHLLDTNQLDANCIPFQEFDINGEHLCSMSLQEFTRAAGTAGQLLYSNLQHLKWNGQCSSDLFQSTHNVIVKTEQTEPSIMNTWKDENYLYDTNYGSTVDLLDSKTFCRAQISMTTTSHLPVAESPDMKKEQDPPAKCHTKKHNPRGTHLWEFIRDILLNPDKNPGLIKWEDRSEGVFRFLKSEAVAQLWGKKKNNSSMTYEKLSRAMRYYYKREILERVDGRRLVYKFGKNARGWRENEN
In short: as §1

SPI1 = SPI1 (Homo sapiens, UniProt P17947 1-270); conditions: protein: recombinant; tags: N-terminal GST; dsDNA, one strand shown
In short: as §1

SPIC = biological target: T5, SPIC (Homo sapiens, UniProt Q8N5J4 1-248); conditions: protein: recombinant; tags: N-terminal GST; dsDNA, one strand shown
T5 sequence: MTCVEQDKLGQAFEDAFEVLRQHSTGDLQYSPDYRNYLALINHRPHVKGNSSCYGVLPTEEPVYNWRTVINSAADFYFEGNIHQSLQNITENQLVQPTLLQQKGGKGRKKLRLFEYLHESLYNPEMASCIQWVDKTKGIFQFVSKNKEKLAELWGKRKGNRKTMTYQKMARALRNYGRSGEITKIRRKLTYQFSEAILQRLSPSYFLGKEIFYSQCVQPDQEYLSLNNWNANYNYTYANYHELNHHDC
In short: as §1

ELF4 = ELF4 (Homo sapiens, UniProt Q99607 1-663); conditions: protein: recombinant; tags: N-terminal GST; dsDNA, one strand shown
Sequence of ELF4 (Q99607 whole entry): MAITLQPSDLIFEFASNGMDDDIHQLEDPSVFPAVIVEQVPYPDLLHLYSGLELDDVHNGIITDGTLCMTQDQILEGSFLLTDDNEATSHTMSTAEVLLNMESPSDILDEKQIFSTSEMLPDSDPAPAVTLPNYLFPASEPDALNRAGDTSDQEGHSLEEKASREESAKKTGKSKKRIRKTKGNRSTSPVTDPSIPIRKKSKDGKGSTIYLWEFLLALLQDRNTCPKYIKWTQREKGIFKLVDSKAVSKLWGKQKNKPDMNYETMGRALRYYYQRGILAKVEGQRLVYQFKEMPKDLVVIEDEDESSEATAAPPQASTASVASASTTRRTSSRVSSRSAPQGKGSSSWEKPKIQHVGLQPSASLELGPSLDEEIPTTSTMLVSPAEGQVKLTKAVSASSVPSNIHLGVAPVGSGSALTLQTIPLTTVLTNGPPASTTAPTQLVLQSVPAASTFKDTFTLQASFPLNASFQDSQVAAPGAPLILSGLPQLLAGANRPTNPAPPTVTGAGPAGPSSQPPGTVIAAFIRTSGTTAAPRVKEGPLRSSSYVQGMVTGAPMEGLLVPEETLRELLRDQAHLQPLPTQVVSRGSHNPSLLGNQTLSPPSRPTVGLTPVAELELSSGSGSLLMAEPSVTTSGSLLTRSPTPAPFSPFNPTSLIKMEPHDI
In short: as §1

ELK4 = biological target: T6, ELK4 (Homo sapiens, UniProt P28324-2 1-405); conditions: protein: recombinant; tags: N-terminal GST; dsDNA, one strand shown
T6 sequence: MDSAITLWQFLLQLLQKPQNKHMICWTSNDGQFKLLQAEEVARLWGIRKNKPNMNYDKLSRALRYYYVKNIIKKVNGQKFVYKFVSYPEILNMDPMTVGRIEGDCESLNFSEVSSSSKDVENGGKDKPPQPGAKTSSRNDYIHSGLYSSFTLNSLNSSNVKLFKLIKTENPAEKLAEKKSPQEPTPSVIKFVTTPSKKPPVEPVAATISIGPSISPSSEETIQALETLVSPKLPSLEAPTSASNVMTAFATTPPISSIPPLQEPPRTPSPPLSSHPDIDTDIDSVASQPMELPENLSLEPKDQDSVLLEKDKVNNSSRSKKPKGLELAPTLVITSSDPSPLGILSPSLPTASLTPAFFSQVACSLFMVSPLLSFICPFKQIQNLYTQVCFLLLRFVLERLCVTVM
In short: as §1

ERF = biological target: T7, ERF (Homo sapiens, UniProt P50548 1-548); conditions: protein: recombinant; tags: N-terminal GST; dsDNA, one strand shown
T7 sequence: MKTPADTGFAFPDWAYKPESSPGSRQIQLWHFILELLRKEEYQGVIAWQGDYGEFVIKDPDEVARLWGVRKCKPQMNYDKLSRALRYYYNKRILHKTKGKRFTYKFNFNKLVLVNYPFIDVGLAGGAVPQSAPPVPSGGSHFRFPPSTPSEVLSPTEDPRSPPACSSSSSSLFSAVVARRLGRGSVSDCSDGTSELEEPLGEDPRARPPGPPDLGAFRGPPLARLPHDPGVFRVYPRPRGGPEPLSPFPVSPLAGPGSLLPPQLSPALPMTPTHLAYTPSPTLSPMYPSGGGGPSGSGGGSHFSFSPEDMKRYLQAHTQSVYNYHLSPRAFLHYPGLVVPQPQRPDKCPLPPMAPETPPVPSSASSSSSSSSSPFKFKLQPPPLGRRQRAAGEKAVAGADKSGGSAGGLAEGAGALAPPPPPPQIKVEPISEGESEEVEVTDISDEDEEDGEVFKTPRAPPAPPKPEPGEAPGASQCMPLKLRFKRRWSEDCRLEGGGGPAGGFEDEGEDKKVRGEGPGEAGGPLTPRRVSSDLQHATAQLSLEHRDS
In short: as §1

ETV3L = biological target: T8, ETV3L (Homo sapiens, UniProt Q6ZN32 1-361); conditions: protein: recombinant; tags: N-terminal GST; dsDNA, one strand shown
T8 sequence: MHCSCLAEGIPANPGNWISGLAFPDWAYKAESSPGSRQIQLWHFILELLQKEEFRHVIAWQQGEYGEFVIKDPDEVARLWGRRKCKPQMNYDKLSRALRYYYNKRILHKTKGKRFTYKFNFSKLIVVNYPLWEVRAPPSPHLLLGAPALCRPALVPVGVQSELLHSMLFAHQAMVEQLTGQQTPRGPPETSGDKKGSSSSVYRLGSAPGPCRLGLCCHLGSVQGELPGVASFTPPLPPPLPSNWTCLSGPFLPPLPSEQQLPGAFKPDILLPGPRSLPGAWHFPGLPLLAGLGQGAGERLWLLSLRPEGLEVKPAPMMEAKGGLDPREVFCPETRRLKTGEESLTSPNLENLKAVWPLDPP
In short: as §1

ELF5 = biological target: T9, ELF5 (Homo sapiens, UniProt Q9UKW6-2 1-255); conditions: protein: recombinant; tags: N-terminal GST; dsDNA, one strand shown
T9 sequence: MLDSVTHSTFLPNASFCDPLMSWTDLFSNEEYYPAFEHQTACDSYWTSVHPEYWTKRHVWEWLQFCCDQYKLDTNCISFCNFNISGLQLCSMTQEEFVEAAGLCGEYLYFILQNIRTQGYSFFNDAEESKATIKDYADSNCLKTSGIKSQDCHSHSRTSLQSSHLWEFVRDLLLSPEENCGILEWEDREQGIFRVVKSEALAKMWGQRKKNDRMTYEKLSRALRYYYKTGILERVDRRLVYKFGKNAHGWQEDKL
In short: as §1

ETV3 = biological target: T10, ETV3 (Homo sapiens, UniProt P41162-2 1-143); conditions: protein: recombinant; tags: N-terminal GST; dsDNA, one strand shown
T10 sequence: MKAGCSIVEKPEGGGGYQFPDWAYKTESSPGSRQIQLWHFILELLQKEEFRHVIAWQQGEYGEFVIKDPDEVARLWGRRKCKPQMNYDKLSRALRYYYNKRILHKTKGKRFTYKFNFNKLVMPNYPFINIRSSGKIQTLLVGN
In short: as §1

HSF1 = HSF1 (Homo sapiens, UniProt Q00613 1-529); conditions: protein: recombinant; tags: N-terminal GST; chain copies: 3; dsDNA, one strand shown
Sequence of HSF1 (Q00613 whole entry): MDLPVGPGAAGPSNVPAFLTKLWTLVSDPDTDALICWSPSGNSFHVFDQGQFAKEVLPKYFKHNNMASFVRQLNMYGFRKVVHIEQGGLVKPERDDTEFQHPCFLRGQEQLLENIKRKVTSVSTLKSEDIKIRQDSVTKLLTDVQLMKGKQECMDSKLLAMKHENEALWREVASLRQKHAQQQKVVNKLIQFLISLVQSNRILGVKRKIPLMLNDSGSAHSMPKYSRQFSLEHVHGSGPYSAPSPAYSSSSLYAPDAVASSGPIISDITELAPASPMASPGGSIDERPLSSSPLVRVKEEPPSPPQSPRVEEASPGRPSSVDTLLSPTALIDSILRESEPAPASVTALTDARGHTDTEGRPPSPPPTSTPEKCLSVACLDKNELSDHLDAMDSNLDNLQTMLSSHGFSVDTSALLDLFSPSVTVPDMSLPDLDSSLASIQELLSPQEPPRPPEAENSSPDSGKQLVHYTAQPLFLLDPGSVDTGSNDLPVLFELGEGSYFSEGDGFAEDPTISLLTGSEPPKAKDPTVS
In short: as §1

Sequence	binding signal (FLI1)	binding signal (ELK1)	binding signal (ERG)	binding signal (ELF1)	binding signal (EHF)	binding signal (SPI1)	binding signal (SPIC)	binding signal (ELF4)	binding signal (ELK4)	binding signal (ERF)	binding signal (ETV3L)	binding signal (ELF5)	binding signal (ETV3)	binding signal (HSF1)
CGCCAT	1.08 fold enrichment (6-mer frequency, TF over GST control)	1.01 fold enrichment (6-mer frequency, TF over GST control)	1.02 fold enrichment (6-mer frequency, TF over GST control)	1.02 fold enrichment (6-mer frequency, TF over GST control)	1.01 fold enrichment (6-mer frequency, TF over GST control)	1.08 fold enrichment (6-mer frequency, TF over GST control)	1.06 fold enrichment (6-mer frequency, TF over GST control)	1.12 fold enrichment (6-mer frequency, TF over GST control)	1.1 fold enrichment (6-mer frequency, TF over GST control)	1.08 fold enrichment (6-mer frequency, TF over GST control)	1.08 fold enrichment (6-mer frequency, TF over GST control)	1.03 fold enrichment (6-mer frequency, TF over GST control)	1.02 fold enrichment (6-mer frequency, TF over GST control)	–
ATTCGG	1.01 fold enrichment (6-mer frequency, TF over GST control)	–	–	–	–	–	1.04 fold enrichment (6-mer frequency, TF over GST control)	–	–	–	–	–	1.02 fold enrichment (6-mer frequency, TF over GST control)	1.11 fold enrichment (6-mer frequency, TF over GST control)

From publication PMC7862700, “An all-to-all approach to the identification of sequence-specific readers for epigenetic DNA modifications on cytosine”
